Screens (PubChem BioAssay)
TDP1 cell CPT: growth inhibition of DT40 Tdp1-/-;hTDP1 cells with camptothecin (screen for TDP1 inhibitors). chicken DT40 Tdp1-/-;hTDP1 cells + 20 nM CPT, ATP luminescence, 48 h. Potency, µM (top dose mostly 46.2 µM), most hits filed as inhibitors. 420,000 tested, 12% active. AID 686979; further: nearly all actives have a fitted effect of over 55% in size
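Cell growth measured by CellTiter-Glo luminescence after a minimum 48 h, 37 C compound exposure with 20 nM CPT in Tdp1-knockout DT40 cells stably expressing hTDP1, seeded 400/well; qHTS titration format.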
TDP1 cell noCPT: qHTS for Inhibitors of human tyrosyl-DNA phosphodiesterase 1 (TDP1): qHTS in cells in absence of CPT. DT40 Tdp1-/- hTDP1 cells, no CPT, ATP luminescence, 48 h. Potency, µM (top dose mostly 46.2 µM), usual class: inhibitors. 420,000 tested, 15% active; further: nearly all actives have a fitted effect of over 55% in size
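Chicken DT40 Tdp1-/- cells complemented with human TDP1, screened without camptothecin (DMSO vehicle only), 400 cells/well. Compounds pin-transferred, cells incubated at 37 °C for at least 48 hr. Growth read as ATP-dependent luminescence (CellTiter-Glo, 30 min at RT).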
Giardia kill: Giardia lamblia killing; 340,000 tested, 0.15% active; Giardia lamblia trophozoite viability; activity change, % at 7.66 µM, hits read low; in the data active means activity change below about -80%; inconclusive means between about -30% and that limit;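 further: parasites exposed to compound for two days anaerobically before the ATP read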
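Anaerobic 48 hrs incubation at 37 deg C of 100 trophozoites/well with test compounds; ATPLite 1-Step luminescence, 15-30 min RT, reports cellular ATP as viability.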
TDP1 block: inhibitors of human tyrosyl-DNA phosphodiesterase TDP1; recombinant TDP1, AlphaScreen DNA substrate cleavage; AID 485290; 350,000 tested, 0.28% active; Potency, µM (top dose mostly 130 µM), actives largely listed as inhibitors; further: nearly all actives have a fitted effect of over 40% in size
Target sequence (Q9NUW8 whole entry, looked up): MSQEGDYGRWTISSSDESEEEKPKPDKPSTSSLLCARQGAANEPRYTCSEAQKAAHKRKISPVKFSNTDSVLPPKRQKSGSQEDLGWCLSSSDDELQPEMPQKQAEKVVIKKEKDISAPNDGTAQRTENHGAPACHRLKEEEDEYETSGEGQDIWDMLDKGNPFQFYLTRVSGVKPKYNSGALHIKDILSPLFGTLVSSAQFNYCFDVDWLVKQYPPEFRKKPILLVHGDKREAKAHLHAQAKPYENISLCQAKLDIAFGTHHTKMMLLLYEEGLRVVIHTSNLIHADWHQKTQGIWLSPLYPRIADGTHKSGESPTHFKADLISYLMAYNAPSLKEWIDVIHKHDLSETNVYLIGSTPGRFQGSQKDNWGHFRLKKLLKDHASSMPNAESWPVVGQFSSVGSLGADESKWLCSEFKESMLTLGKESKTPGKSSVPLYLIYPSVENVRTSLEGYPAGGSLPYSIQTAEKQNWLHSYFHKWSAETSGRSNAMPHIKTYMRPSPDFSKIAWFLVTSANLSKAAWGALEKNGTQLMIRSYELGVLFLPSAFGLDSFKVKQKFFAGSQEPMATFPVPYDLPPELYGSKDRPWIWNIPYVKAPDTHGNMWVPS
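Recombinant E. coli-expressed Tdp1 (1 nM) preincubated with compound 15 min at RT, then 5'-biotin/3'-phosphotyrosine-FITC DNA substrate (15 nM) added for 5 min. AlphaScreen beads (10 ug/ml) added, 10 min RT; tyrosine-FITC cleavage read as signal loss.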
ELG1 repair inh: inhibitors of ELG1-dependent DNA repair in HEK293T cells; HEK293T ELG1-luciferase reporter, luminescence, 16 h; DNA damage induced by 5-fluorouridine; 330,000 tested, 2.3% active; AID 504467; Potency, µM (titrated, usually from 46.1 µM), actives largely listed as inhibitors; further: nearly all actives have a fitted effect of over 55% in size
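Quantitative HTS, concentration-response format. 2,000 cells/well co-treated with 5-fluorouridine and compound, 16 hr in 5% CO2 at 37 °C; ONE-Glo luminescence read after 30 min.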
IL1B secr inh: inhibitors of inflammasome signaling (IL-1 beta secretion); THP-1 LPS/ATP IL-1B secretion, AlphaLISA, 16 h; stronger effect = lower value; activity change, % at 57.5 µM; 360,000 tested, 4.7% active; AID 743279; in the data active means activity change below about -50%; inconclusive means mostly about -30% to -49%
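THP-1 cells pretreated 1 hr with compounds (up to 57.5 uM final), then stimulated with LPS (250 ng/mL final) plus ATP (1.25 mM final); secreted IL-1B measured by AlphaLISA after 16 hr, decreased signal indicating inhibition.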
A number is an active result; [ ] = dose if it differs, or a comment. Rows were chosen to be rich in hits. Some 19% of all compounds tested hit in one or more screens of this group. Unless noted, the call rests on the fitted dose curve; in most records, active means well fitted curve in the direction sought with a large enough effect; inconclusive means small, poorly fitted or top-dose-only effect, or another doubt; inactive means no such curve, though single readings can be large; an effect the other way counts as inactive or inconclusive.

Results for COc1ccc(N(C(=O)c2snc(C(N)=O)c2N)C(C(=O)NCC2CCCO2)c2ccc(C)o2)cc1OC (centres undefined) ?
TDP1 cell CPT: inconclusive; TDP1 cell noCPT: 18µM; Giardia kill: inactive; TDP1 block: inactive; ELG1 repair inh: inactive; IL1B secr inh: inactive

Results for O=C(NCc1ccc(Cl)cc1)c1cccc(NC2=NC3CS(=O)(=O)CC3S2)c1 (centres undefined) ?
TDP1 cell CPT: inactive; TDP1 cell noCPT: inactive; Giardia kill: inactive; ELG1 repair inh: inactive; IL1B secr inh: inactive

How did CCCCc1c(C)nc2c(-c3ccc(Cl)cc3)c(C)[nH]n2c1=O do in these assays?
TDP1 cell CPT: 4.6µM; TDP1 cell noCPT: 1.6µM; TDP1 block: inactive

Results for c1cncc(CSc2ccc(-c3ccc4c(c3)OCO4)nn2)c1 ?
TDP1 cell CPT: inconclusive; TDP1 cell noCPT: 16µM; Giardia kill: inactive; TDP1 block: inactive; ELG1 repair inh: inconclusive; IL1B secr inh: -51

Results for O=C(c1ccccc1)c1coc2c1C(=O)c1ccccc1C2=O ?
TDP1 cell CPT: inconclusive; TDP1 cell noCPT: inconclusive; Giardia kill: inactive; TDP1 block: inactive; ELG1 repair inh: inconclusive; IL1B secr inh: inactive

How did COc1ccc(/C=N/NC(=O)c2cc(-c3ccccc3OC)nc3ccccc23)cc1COC(C)=O do in these assays?
TDP1 cell CPT: 10µM; TDP1 cell noCPT: 14µM; Giardia kill: inactive; TDP1 block: inactive; ELG1 repair inh: inconclusive; IL1B secr inh: inactive

Results for COc1ccc(CC(=O)NCCc2csc(-c3ccc(C(F)(F)F)cc3)n2)cc1 ?
TDP1 block: inactive

How did CCC(=O)N1N=C(c2ccc(NS(C)(=O)=O)cc2)CC1c1ccc(N(C)C)cc1 (centres undefined) do in these assays?
TDP1 cell CPT: inactive; TDP1 cell noCPT: inconclusive; Giardia kill: inactive; TDP1 block: inactive; ELG1 repair inh: inconclusive; IL1B secr inh: inactive

What do the screens show for `Cc1ccc(N2CCN(c3c(CN4CCCC4)c(=O)oc4ccccc34)CC2)c(C)c1`?
TDP1 cell CPT: 16µM; TDP1 cell noCPT: inconclusive; TDP1 block: inactive[12.3 µM]

How did CSc1ccc(CN2CCC(C)(Oc3ccccc3)C2)cc1 (centres undefined) do in these assays?
TDP1 cell CPT: inconclusive; TDP1 cell noCPT: inconclusive; IL1B secr inh: inactive

How did COc1ccccc1N1CCN(C(=O)c2ccccc2Oc2ccccc2)CC1 do in these assays?
TDP1 cell CPT: inconclusive; TDP1 cell noCPT: inconclusive; Giardia kill: inactive; TDP1 block: inactive; ELG1 repair inh: inactive; IL1B secr inh: inactive

Results for O=C(Nc1ccc([N+](=O)[O-])cc1)c1cccc([N+](=O)[O-])c1 ?
TDP1 cell CPT: inactive; TDP1 cell noCPT: inactive; IL1B secr inh: inactive

What do the screens show for `CCOc1ccc(/C=N/NC(=O)c2ccc(F)cc2)cc1CN1CC2CC(C1)c1cccc(=O)n1C2` (centres undefined)?
TDP1 cell CPT: inconclusive; TDP1 cell noCPT: inconclusive; Giardia kill: inactive; TDP1 block: inactive; ELG1 repair inh: inconclusive; IL1B secr inh: inactive

What do the screens show for `Fc1ccc(Nc2nc(NCc3ccco3)c3ccccc3n2)cc1`?
TDP1 cell CPT: 9.2µM; TDP1 cell noCPT: 6.5µM; Giardia kill: inactive; ELG1 repair inh: 23µM; IL1B secr inh: -102

Results for CCOC1(OCC)C(c2ccc(N)cc2)C(C#N)(C#N)C1(OCC)OCC (centres undefined) ?
TDP1 cell CPT: inactive; TDP1 cell noCPT: inactive; Giardia kill: inactive; TDP1 block: inactive; ELG1 repair inh: inactive; IL1B secr inh: inactive

How did CC(=O)Nc1ccc(C2=NNC(=Nc3ccc(S(=O)(=O)N4CCOCC4)cc3)SC2)cc1 do in these assays?
TDP1 cell CPT: inconclusive; TDP1 cell noCPT: inconclusive; Giardia kill: inactive; TDP1 block: inactive; ELG1 repair inh: inconclusive; IL1B secr inh: -52

How did C[C@H]1CCC(=O)N([C@H](CSc2ccc(Br)cc2)Cc2ccccc2)CC1 do in these assays?
TDP1 cell CPT: 18.4µM; TDP1 cell noCPT: 29.1µM; Giardia kill: inactive; TDP1 block: inactive; ELG1 repair inh: inactive; IL1B secr inh: inconclusive

How did Cc1ccc2cc(CN(Cc3ccco3)C(=S)NCC3CCCO3)c(=O)[nH]c2c1 (centres undefined) do in these assays?
TDP1 cell CPT: inconclusive; TDP1 cell noCPT: 20.6µM; Giardia kill: inactive; TDP1 block: inactive; ELG1 repair inh: 20.6µM; IL1B secr inh: inactive

How did Cc1onc(-c2ccccc2Cl)c1C(=O)Nc1nnc(-c2ccc(Br)cc2)s1 do in these assays?
TDP1 cell CPT: 16.4µM; TDP1 cell noCPT: inconclusive; Giardia kill: inactive; TDP1 block: inactive; ELG1 repair inh: inactive; IL1B secr inh: inactive

Results for COc1ccc(CC(=O)N2CCc3cc(OC)c(OC)cc3C2COc2ccc(F)cc2)cc1OC (centres undefined) ?
TDP1 cell CPT: inconclusive; TDP1 cell noCPT: inconclusive; TDP1 block: inactive

What do the screens show for `CC(=O)C1=C(c2ccc(C)cc2)N(C(C)=O)n2c(nnc2C2CCCCC2)S1`?
TDP1 cell CPT: inconclusive; TDP1 cell noCPT: inconclusive; TDP1 block: inactive

How did CC(C)CCC1CC(CSC(=N)N)OC1=O (centres undefined) do in these assays?
TDP1 cell CPT: inconclusive; TDP1 cell noCPT: 23.1µM; Giardia kill: inactive; TDP1 block: inactive; IL1B secr inh: inactive

Results for Cc1c(C(=O)N2CCC(C)CC2)c(S(=O)(=O)N2CCN(c3cccc(Cl)c3)CC2)c(C)n1C ?
TDP1 cell CPT: inconclusive; TDP1 cell noCPT: inconclusive; TDP1 block: inactive

Results for Cc1cccc(C)c1NC(=O)Nc1nnc([C@H]2C[C@H](O)[C@@H](CO)O2)s1 ?
TDP1 cell CPT: inactive; TDP1 cell noCPT: inactive; IL1B secr inh: inactive

How did Cc1cccc(S(=O)(=O)NC(=O)C2(C)CCN2C(=O)Cc2ccccc2)c1 (centres undefined) do in these assays?
TDP1 cell CPT: inactive; TDP1 cell noCPT: inactive; IL1B secr inh: inactive

What do the screens show for `CC(C)C[C@@H]1NC(=O)[C@H](Cc2ccccc2)N(C)C(=O)[C@H](C)NC(=O)c2ccccc2NC(=O)[C@H](Cc2ccc(O)cc2)N(C)C1=O`?
TDP1 cell CPT: 16µM; TDP1 cell noCPT: 15µM; Giardia kill: inactive; ELG1 repair inh: 6.5µM; IL1B secr inh: inactive

What do the screens show for `COc1ccc(C(=O)NCCNc2nc3cc(C)c(C)cc3cc2C)cc1`?
TDP1 cell CPT: inactive; TDP1 cell noCPT: inconclusive; Giardia kill: inactive; ELG1 repair inh: inactive; IL1B secr inh: inactive

What do the screens show for `COc1ccccc1CNC(=O)c1cccc(NC(=O)N2CCSc3ncccc32)c1`?
TDP1 cell CPT: inconclusive; TDP1 cell noCPT: inconclusive; TDP1 block: inactive
